The whole screen tested about 52,000 compounds, of which about 4,300 (8.3%) were called active. Cut-off read from the data, not from the text of the source: active = survival mostly below about 52% (no sharp cut-off); inactive = mostly above about 56%. What follows is part of a selection rich in actives, with near analogues and random picks from the rest.

The test system of this assay is DeltatarO mutant. The assay is described as follows: S. aureus survival, RN4220 and DeltatarO strains – OD600, teichoic acid synthesis inhibitors, primary screen (AID 463173). To be noted: S. aureus RN4220 wild type/DeltatarO growth, OD600, 18 h, active compounds read low, screened at 18.75 µg/mL (by protocol).
With `c1ccc(CN2CCN(c3ncnc4c3cnn4-c3ccccc3)CC2)cc1`, the survival is 69% (inactive). The result for `Cc1ccc2c(c1)-c1c(cnn1CC(=O)N1CCN(c3ccccc3F)CC1)CO2` reads 73% (inactive); that for `CCOc1ccc(NCc2n[nH]c(=S)n2-c2ccc(C)cc2)cc1`, 90% (inactive); that for `CC1CCN(CCCNC(=O)c2cc(Sc3ccc(F)cc3)nc3ccccc23)CC1`, 68% (inactive).

On to `Cc1cc(NC(=O)Nc2csc3c2CCCC3)ccc1Br`, for which the survival was 44% (inactive). The result for `COCCNC(=O)c1sc2ncccc2c1-n1c(C)ccc1C` reads 98% (inactive). The result for `Cn1c(=O)c2cc(C(=O)NCCCN3CCN(c4ccc(F)cc4)CC3)sc2c2ccccc21` reads 70% (inactive); that for `CCc1ccc(-c2[nH]c3c(c2-c2sc(C)c(C(=O)OC)c2O)c(=O)[nH]c(=O)n3C)cc1`, 23% (active). The result for `NC(=O)CSc1nnnn1C1CCCCC1` reads 71% (inactive). Regarding `CCCCCCn1c(/C=C/c2ccccc2)nc2ccccc21`, the survival is 1% (active). Consider `COc1cc(OC)c(NC(=O)C(C)n2nc(-c3ccc(C)c(C)c3)ccc2=O)cc1Cl` (stereo not given), for which the survival is 64% (inactive). As to `Cc1ccc(NC(=O)N2CCc3cc(S(=O)(=O)N4CCC(C)CC4)ccc32)cc1`, the survival is 96% (inactive).

Turning to `CC1CCN(C(=O)c2cnn(-c3ccc(Cl)cc3)c2C2CCN(C(=O)OC(C)(C)C)CC2)CC1`, the survival is 76% (inactive).

As for `CCOC(=O)c1c(NC(=O)c2nc(SCC)ncc2Cl)sc(C(C)=O)c1C`, the survival was 75% (inactive). The result for `CCc1ccccc1NS(=O)(=O)c1ccc2[nH]cc(C(=O)NC3CCCC3)c(=O)c2c1` reads 33% (active); that for `Cc1cc(C)cc(Nc2cc(C)nc3nc(-c4ccco4)nn23)c1`, 94% (inactive); that for `O=C(c1noc2c1CCCCC2)N1CCN(c2ccc(Cl)cc2)CC1`, 98% (inactive). The result for `CCC(C(=O)NCc1ccccc1OC)n1nc(C)n2c(cc3sccc32)c1=O` (stereo not given) reads 82% (inactive); that for `Cc1ccc(-c2nn(-c3ccccc3)c3c2cnc2ccccc23)cc1C`, 68% (inactive); that for `COc1ccc(N2CCN(C(=O)c3nn(-c4ccc(C)cc4)c(=O)n(C)c3=O)CC2)cc1`, 71% (inactive). The result for `COc1ccc(Nc2cc(C(=O)NCc3ccccc3)c3ccccc3n2)cc1` reads 97% (inactive); that for `O=C1c2[nH]nc(-c3ccc(Br)cc3)c2C(c2cccc(O)c2)N1c1ccc(Cl)cc1` (stereo not given), -10% (active). With `Cc1ccc(NC(=O)c2cnc(SCC(=O)Nc3cc(C)on3)n(C)c2=O)cc1`, the survival is 88% (inactive). The result for `Cc1ccc(CNc2ccc(-c3nc(-c4ccccn4)no3)cc2[N+](=O)[O-])cc1` reads 104% (inactive); that for `CCOc1ccc(C2CC(=O)Nc3c2c(=O)nc(SCc2ccccc2C)n3C)cc1OC` (stereo not given), 42% (active). Regarding `COc1ccccc1CNC(=O)CCC1N=C2c3ccccc3N=C(SCC(=O)NCCc3ccc(OC)c(OC)c3)N2C1=O` (stereo not given), the survival is 92% (inactive).

As for `O=C(NCCN1CCOCC1)c1ccncc1`, the survival is 96% (inactive). The result for `CCOc1cc(-c2ccc(OC(=O)c3ccc(Cl)cc3)c(OC)c2)cc(=O)c2c(C)oc(C)c12` reads 80% (inactive); that for `Cc1ccc2nc(NN)nc(-c3ccccc3)c2c1`, 98% (inactive). `COc1ccc2c(Sc3ccccc3)c(C(=O)NCCc3ccc(Cl)cc3)[nH]c2c1`: the survival was 98% (inactive). As for `O=S(=O)(Nc1cccc(C(F)(F)F)c1)c1ccc(NS(=O)(=O)c2ccc3c(c2)OCCO3)cc1`, the survival was 6% (active). The result for `COc1cccc(C(=O)CN2CCN(S(=O)(=O)c3ccc(Cl)cc3)CC2)c1` reads 74% (inactive); that for `CCNC(=O)c1nn(-c2ccccc2C)nc1CO`, 106% (inactive).

`Cc1cc(Cl)ccc1NC(=O)CN1C(=O)C(=O)c2ccccc21`: the survival was 71% (inactive). The result for `CCN(CC)C(=O)c1sc2c(c1C)c(=O)n(-c1ccc(C)c(C)c1)c(=O)n2CC(=O)Nc1ccc(F)cc1` reads 92% (inactive); that for `COc1ccc(-c2cc(C(=O)NCc3ccc(F)cc3)c3c(-c4ccc(F)cc4)[nH]nc3n2)cc1OC`, 72% (inactive). Regarding `CCOc1cc(C(=O)N(Cc2nc(-c3ccc(C)cc3)no2)C(C)C)cc(OCC)c1OCC`, the survival was 50% (active). The result for `CCOC(=O)Cn1c(=O)c2c(nc3n2CCN3c2ccc(CC)cc2)n(C)c1=O` reads 79% (inactive). In the case of `CCS(=O)(=O)N1CCc2cc(C(=O)NCc3ccccc3)ccc21`, the survival is 68% (inactive). The result for `OP(Oc1ccccc1)(Oc1ccccc1)=P(O)(Oc1ccccc1)Oc1ccccc1` reads 97% (inactive); that for `CCCC(=O)Nc1cc(C)c(O)c(-c2nc3ncccc3o2)c1`, 91% (inactive). `O=C(NCc1cccs1)c1ccc(CSc2nc3ccncc3n2Cc2ccccc2)cc1`: the survival is 110% (inactive).

With `CCOc1ccc(CCNC(=O)c2cc3c(s2)-c2ccccc2OC3)cc1OCC`, the survival is 67% (inactive). The result for `COc1ccc(-c2nc3cc(NC(=O)c4cc5ccccc5o4)ccc3o2)cc1` reads 62% (inactive); that for `CCc1ccccc1-n1nnc(-c2nc(-c3ccccc3F)no2)c1C`, 102% (inactive); that for `Cc1ccc(NC(=O)CN(CCc2ccccc2)S(=O)(=O)c2ccccc2)c(C)c1`, 38% (active). The result for `Cc1cc(C)cc(NC(=O)Cn2c(-c3cncs3)nc3ccccc32)c1` reads 37% (active). The result for `NC1CCC(c2ccccc2)CC1` (stereo not given) reads 78% (inactive); that for `CC(C)Cn1c(N2CCN(C(=O)c3sc4ccccc4c3Cl)CC2)nc2ccccc21`, 89% (inactive); that for `CC(C)=NNC(=O)CNc1ccccc1Cl`, 79% (inactive).

Turning to `Fc1ccccc1N1CCN(c2ncnc3onc(-c4cccc(Cl)c4)c23)CC1`, the survival was 53% (inactive). The result for `COc1ccc2oc(=O)c(-c3nc(-c4cccs4)no3)cc2c1` reads 73% (inactive); that for `O=C(c1ccc(F)cc1)N1c2nc(-c3ccco3)nn2C2(CCCCC2)[C@@H]2CCCC[C@@H]21`, 53% (inactive); that for `CCCCC(CC)CNC(=O)c1ccc2c(=O)n(Cc3ccc(OC)cc3)c(=O)[nH]c2c1` (stereo not given), 84% (inactive).

In the case of `COc1ccc(C2=C(N3CCN(c4cc(Cl)ccc4C)CC3)c3ccccc3C2=O)cc1`, the survival was 95% (inactive).

For `CCOC(=O)c1c(S(=O)(=O)N2CCN(c3cccc(C(F)(F)F)c3)CC2)c(C)n(C)c1C`, the survival is 116% (inactive). Regarding `CCOc1ccc(NS(=O)(=O)c2ccc3[nH]cc(C(=O)NC4CCCC4)c(=O)c3c2)cc1`, the survival is 39% (active).

`COc1ccc(CCN2C(=O)c3[nH]nc(-c4ccccc4O)c3C2c2ccc(OC)cc2)cc1` (stereo not given): the survival was 29% (active). Turning to `CCCCNC(=O)c1nn(-c2ccc(CC)cc2)nc1CO`, the survival was 41% (active). The result for `COc1ccc(-c2noc(CSc3nnc(-c4ccncc4)n3-c3ccc(OC)cc3)n2)cc1` reads 92% (inactive); that for `CCCN(CCC)S(=O)(=O)c1ccc(C(=O)N2CCn3c4c(c5cc(C)ccc53)CCCC42)cc1` (stereo not given), 58% (inactive); that for `Cc1cc2nc(-c3cccc(NC(=O)COc4ccc(Cl)c(C)c4)c3)oc2cc1C`, 64% (inactive). The result for `CN1CCN(C(CNC(=O)C(=O)Nc2ccccc2C#N)c2ccc3c(c2)OCO3)CC1` (stereo not given) reads 73% (inactive).

`Cc1cccc(CC2C(=O)Nc3ccccc32)c1` (stereo not given): the survival was 87% (inactive). The result for `Cc1ccc(OCC(=O)Nc2ccc(Cl)c(-c3nc4ccccc4[nH]3)c2)cc1C` reads 43% (active); that for `Cc1cc(Nc2ccc(C)c(Cl)c2)n2nc(Cc3ccccc3)nc2n1`, 31% (active).

In the case of `CCn1c(=O)c2cc(C(=O)N(C)c3cc(Cl)c(OC)cc3OC)sc2c2ccccc21`, the survival is 80% (inactive). The result for `COc1cc(C(=O)NCc2nnnn2-c2ccc(C)c(C)c2)cc(OC)c1OC` reads 98% (inactive); that for `CCNC(=O)C1CN(S(=O)(=O)c2ccccc2)CCN1S(=O)(=O)c1ccccc1` (stereo not given), 75% (inactive).

As to `CCOC(=O)c1c(NC(=O)COc2cccc(C(F)(F)F)c2)sc2c1CCC(C)C2` (stereo not given), the survival is 68% (inactive).

For the compound `CCCCC(CC)CNC(=O)c1ccc(Cn2c(=O)[nH]c3cc(OC)c(OC)cc3c2=O)cc1` (stereo not given), the survival is 72% (inactive).

Consider `Cc1nn(-c2ccc(N3CCCC3)nn2)c(C)c1CCC(=O)NCc1ccccc1F`, for which the survival was 82% (inactive). The result for `Cc1ccc2nc(-c3ccc(Cl)c(NC(=O)COc4ccc(C(C)C)cc4)c3)oc2c1` reads 42% (active); that for `CCN1CCN(Cc2c(O)ccc3c(=O)c(Oc4ccccc4C(C)C)c(C(F)(F)F)oc23)CC1`, 51% (active); that for `Cc1ccc(NC(=O)C2CCCN(c3ncnc4onc(-c5ccc(F)cc5)c34)C2)c(Cl)c1` (stereo not given), 71% (inactive).

On to `COCC(=O)N1CCC(n2nnc3cc(F)ccc32)CC1`, for which the survival is 53% (inactive). The result for `O=c1[nH]c(SCc2c(F)cccc2Cl)nc2c1CCC2` reads 74% (inactive). The result for `CCOC(=O)c1nc(Nc2ccc(C(C)=O)cc2)c2ccccc2n1` reads 49% (inactive); that for `CC(C)(C)n1nnnc1CN1CCC(NC(=O)Nc2ccc(F)cc2)CC1`, 102% (inactive); that for `Cn1c(=O)c2c(nc(SCC(=O)Nc3ccc(F)cc3)n2Cc2ccccc2F)n(C)c1=O`, 140% (inactive).

Regarding `COc1ccc(C(=O)N2c3ccc(C)cc3C(C)(c3ccccc3)CC2(C)C)cc1` (stereo not given), the survival was 25% (active). For `CCN(CCCNC(=O)c1cc2c(=O)n(CC)c3ccccc3c2s1)c1cccc(C)c1`, the survival is 42% (active). The result for `Cc1ccccc1CN1C(=O)c2ccccc2Sc2ccc(C(=O)NCc3ccccc3)cc21` reads 37% (active); that for `Cc1cc(O)c(C(c2ccc(F)cc2)N2CCCCC2)c(=O)n1Cc1ccco1` (stereo not given), 75% (inactive); that for `Cc1ccc2nc(N3CCN(c4cccc(Cl)c4)CC3)c3nnnn3c2c1`, 88% (inactive). As for `COc1cc(/C=C/c2nc(C#N)c(NCCc3ccccc3)o2)cc(OC)c1OC`, the survival was 49% (inactive).

`CCn1c(SCC(=O)Nc2cc(Cl)ccc2OC)nc2c([nH]c3ccccc32)c1=O`: the survival was 101% (inactive). With `COc1cccc(C2c3c(-c4ccccc4O)n[nH]c3C(=O)N2Cc2cccnc2)c1` (stereo not given), the survival is 84% (inactive). The result for `COc1ccc(-c2nnc(SCC(=O)Oc3cc(C)ccc3C)o2)cc1` reads 67% (inactive). For `CCCn1c(=O)c2sccc2n2c(CCCC(=O)Nc3ccc(Oc4ccccc4)cc3)nnc12`, the survival is 88% (inactive).

These data come from PubChem BioAssay AID463173 (ICCB-Longwood Screening Facility, Harvard Medical School, 2010).
